The source holds several records for some structures; these can differ, active in one and inactive in another. The source made the active and inactive calls. Rule for the calls: active = hit-call score of the fitted dose curve at least 0.9, where 1 is the maximum; inactive = score below 0.9.
Legend:
[1] = read-out: Interleukin-1 alpha (IL1a), IL1A (gene 3552); experiment: BSK_KF3CT_IL1a: BioMAP Diversity Plus: KF3CT Assay for Interleukin-1 alpha (IL1a) Biomarker Activity (AID 2283070); conditions: primary human keratinocytes with fibroblasts; actives raise or lower the signal
Outline: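 Human keratinocyte plus foreskin fibroblast primary co-culture, sampled 24 h after chemical dosing. IL-1a measured by ELISA; responses fitted bidirectionally against DMSO baseline (negative control), so gain or loss of signal both count.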

[2] = read-out: TIMP metallopeptidase inhibitor 2 (TIMP2), TIMP2 (gene 7077); experiment: BSK_KF3CT_TIMP2: BioMAP Diversity Plus: KF3CT Assay for TIMP metallopeptidase inhibitor 2 (TIMP2) Biomarker Activity (AID 2283071); conditions: primary human keratinocytes with fibroblasts; actives raise or lower the signal
Outline: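 Cells: human keratinocytes co-cultured with foreskin fibroblasts. Treat with chemical, 24 h. Measure TIMP-2 by ELISA; fit curves bidirectionally vs DMSO baseline.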

[3] = read-out: Transforming growth factor beta 1 (TGFb1), TGFB1 (gene 7040); experiment: BSK_KF3CT_TGFb1: BioMAP Diversity Plus: KF3CT Assay for Transforming growth factor beta 1 (TGFb1) Biomarker Activity (AID 2283072); conditions: primary human keratinocytes with fibroblasts; actives raise or lower the signal
Outline: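 Primary human skin cells (keratinocytes, foreskin fibroblasts) were co-cultured, exposed to test chemical and sampled at 24 h. TGF-b1 levels were measured by ELISA and fitted bidirectionally relative to DMSO.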

[4] = read-out: C-C motif chemokine 2 (Homo sapiens) (UniProt P13500); experiment: BSK_KF3CT_MCP1: BioMAP Diversity Plus: KF3CT Assay for Monocyte Chemoattractant Protein 1 (MCP1/CCL2) Biomarker Activity (AID 2283073); conditions: primary human keratinocytes with fibroblasts; actives raise or lower the signal
Outline: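 ELISA read-out of MCP-1, 24 h post-dose, in primary human skin keratinocytes co-cultured with fibroblasts. Parallel SRB staining monitors cytotoxicity; changes fitted both directions relative to DMSO.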

[5] = read-out: Matrix Metallopeptidase 9 (MMP9), MMP9 (gene 4318); experiment: BSK_KF3CT_MMP9: BioMAP Diversity Plus: KF3CT Assay for Matrix Metallopeptidase 9 (MMP9) Biomarker Activity (AID 2283074); conditions: primary human keratinocytes with fibroblasts; actives raise or lower the signal;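 for AC50: MMP9 protein level quantified by ELISA in the co-culture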
Outline: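 Keratinocyte plus foreskin fibroblast human primary skin co-culture was dosed with chemical and MMP-9 was quantified by ELISA 24 h later. Bidirectional curve fitting used DMSO as negative control and activity baseline.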

[6] = read-out: urokinase plasminogen activator (uPA), PLAU (gene 5328); experiment: BSK_KF3CT_uPA: BioMAP Diversity Plus: KF3CT Assay for urokinase plasminogen activator (uPA) Biomarker Activity (AID 2283075); conditions: primary human keratinocytes with fibroblasts; actives raise or lower the signal
Outline: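 Human keratinocyte plus foreskin fibroblast primary co-culture exposed to chemical for 24 h. uPA levels were quantified by ELISA, and activity was fitted bidirectionally against a DMSO negative-control baseline.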

[7] = read-out: CD40, CD40 (gene 958); experiment: BSK_LPS_CD40: BioMAP Diversity Plus: LPS Assay for CD40 Biomarker Activity (AID 2283076); conditions: primary human HUVEC with PBMC; actives raise or lower the signal
Outline: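 In the LPS system of human endothelial cells with peripheral blood mononuclear cells, CD40 levels were read by ELISA 24 h post-treatment. Signal changes in either direction were fitted against the DMSO baseline, with parallel SRB protein staining.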

[8] = read-out: Interleukin-8 (IL8), CXCL8 (gene 3576); experiment: BSK_LPS_IL8: BioMAP Diversity Plus: LPS Assay for Interleukin-8 (IL8) Biomarker Activity (AID 2283078); conditions: primary human HUVEC with PBMC; actives raise or lower the signal
Outline: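 ELISA read-out of IL-8 after 24 h chemical treatment of LPS-activated endothelial/PBMC human primary co-cultures. Changes either up or down relative to DMSO; overt cytotoxicity checked by sulforhodamine B staining in parallel wells.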

[9] = BSK_LPS_SRB: Viability Assessment in the BioMAP Diversity Plus: LPS Assay (AID 2283079); conditions: primary human HUVEC with PBMC;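 note: total protein by sulforhodamine B absorbance as a cytotoxicity measure; measured one day after compound addition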
Outline: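 SRB viability endpoint: cells fixed with 10% TCA, stained with 0.1% SRB, read at 560 nm, 24 h post-dose. HUVEC/PBMC co-culture; signal change in either direction scored relative to DMSO.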

Measured: AC50

ClC1C(Cl)C(Cl)C(Cl)C(Cl)C1Cl (centres undefined)
inactive: [1] | [2] | [3] | [4] | [5] | [6] | [7] | [8] | [9]
active: [2] 20 µM | [3] 20 µM

CCS(=O)(=O)c1cccnc1S(=O)(=O)NC(=O)Nc1nc(OC)cc(OC)n1
inactive: [1] | [2] | [3] | [5] | [6] | [7] | [9]
active: [4] 0.202 µM | [8] 5.47 µM

COc1cc(OC)nc(NC(=O)NS(=O)(=O)c2cc(NC=O)ccc2C(=O)N(C)C)n1
inactive: [1] | [2] | [3] | [4] | [5] | [6] | [7] | [8] | [9]

COC(=O)c1ccccc1S(=O)(=O)NC(=O)Nc1nc(C)nc(OC)n1
inactive: [1] | [2] | [3] | [4] | [5] | [6] | [7] | [8] | [9]

CCC(C)(NC(=O)c1cc(Cl)c(C)c(Cl)c1)C(=O)CCl (centres undefined)
active: [1] 26.6 µM | [2] 16.6 µM | [3] 20 µM | [4] 15.9 µM | [5] 7.45 µM | [6] 35.5 µM | [7] 3.52 µM | [8] 12.2 µM | [9] 20 µM

CC(C)N(C(=O)COc1nnc(C(F)(F)F)s1)c1ccc(F)cc1
inactive: [1] | [2] | [3] | [4] | [5] | [6] | [7] | [8] | [9]

O=C(Nc1ccccc1)Nc1cnns1
inactive: [1] | [2] | [3] | [4] | [5] | [6] | [7] | [8] | [9]

CC[C@H](C)[C@H]1O[C@]2(C=C[C@@H]1C)C[C@@H]1C[C@@H](C/C=C(\C)[C@@H](O[C@H]3C[C@H](OC)[C@@H](O[C@H]4C[C@H](OC)[C@@H](O)[C@H](C)O4)[C@H](C)O3)[C@@H](C)/C=C/C=C3\CO[C@@H]4[C@H](O)C(C)=C[C@@H](C(=O)O1)[C@]34O)O2 (tested in a mixture with another compound)
active: [1] 6.95 µM | [2] 12.6 µM | [3] 31.7 µM | [4] 7.59 µM | [5] 5.77 µM | [6] 15.5 µM | [7] 6.65 µM | [8] 5.94 µM | [9] 6.41 µM

CCCN(CCOc1c(Cl)cc(Cl)cc1Cl)C(=O)n1ccnc1
active: [7] 20 µM | [9] 31.4 µM
inactive: [1] | [2] | [3] | [4] | [5] | [6] | [8]

OCCOc1ccccc1
inactive: [1] | [2] | [3] | [4] | [5] | [6] | [7] | [8] | [9]

O=[N+]([O-])c1c(Cl)c(Cl)c(Cl)c(Cl)c1Cl
inactive: [3] | [4] | [8] | [9]
active: [1] 24.4 µM | [2] 29.9 µM | [5] 15.7 µM | [6] 31 µM | [7] 17.9 µM

C#CCN1C(=O)COc2cc(F)c(N3C(=O)C4=C(CCCC4)C3=O)cc21
inactive: [1] | [2] | [3] | [4] | [5] | [6] | [7] | [8] | [9]

CCC(C)Nc1c([N+](=O)[O-])cc(C(C)(C)C)cc1[N+](=O)[O-] (centres undefined)
inactive: [1] | [2] | [3] | [4] | [5] | [6] | [8]
active: [7] 31.9 µM | [9] 20 µM
